Data on 46 compounds can be found in PubChem BioAssay AID652054 (National Center for Advancing Translational Sciences (NCATS), 2013).

The whole screen tested about 360,000 compounds, of which about 9,100 (2.5%) were called active. Not shown: some 4% with an inconclusive outcome. The entries come from a sample that favours actives as a whole. Unmarked numbers belong to inactive results. No stated cut-off is given here; in the data, active means max response below about -50%; inconclusive means no clear call, values can overlap the other calls; inactive means above that.
On the % scale 0 is the no-effect control and ±100 the full control effect.

Sequence of D(3) dopamine receptor (Homo sapiens) (P35462 whole entry, looked up): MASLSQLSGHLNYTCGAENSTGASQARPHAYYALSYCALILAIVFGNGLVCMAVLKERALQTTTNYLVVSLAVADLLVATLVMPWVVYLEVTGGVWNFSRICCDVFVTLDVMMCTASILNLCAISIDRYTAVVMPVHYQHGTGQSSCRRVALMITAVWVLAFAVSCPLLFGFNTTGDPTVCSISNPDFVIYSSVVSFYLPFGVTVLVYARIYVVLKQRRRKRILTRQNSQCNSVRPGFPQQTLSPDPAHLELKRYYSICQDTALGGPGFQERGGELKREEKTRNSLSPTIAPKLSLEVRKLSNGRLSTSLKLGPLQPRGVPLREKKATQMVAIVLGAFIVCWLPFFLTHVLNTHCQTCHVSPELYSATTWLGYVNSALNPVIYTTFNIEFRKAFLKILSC

The experiment has as its target D(3) dopamine receptor (Homo sapiens) (UniProt P35462). Description: qHTS of D3 Dopamine Receptor Antagonist: qHTS. As to conditions: D3R cells, DiscoveRx beta-arrestin luminescence, antagonist mode; hits give low values. The gist of the method: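 Cells expressing the human receptor were seeded at 1500 cells/well, incubated overnight at 37 degrees C in 5% CO2, then exposed to library compounds with dopamine controls for 90 minutes at 37 degrees C before luminescent detection.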
(In qHTS, concentration-response curves come from the screen itself.)
As for `O=S1(=O)CC(N2CCN(CCO)CC2)CN1Cc1cn(Cc2ccc(Cl)cc2)nn1` (stereo unspecified), the max response, negative = inhibition is -11.2%.

`C[C@H](CO)N1C[C@H](C)[C@H](CN(C)C(=O)c2ccncc2)OCc2ccccc2-c2c(n(C)c3ccccc23)C1=O`: the max response, negative = inhibition was -9.27%.

Take `Cc1ccc(S(=O)(=O)Nc2nc(C)cc(-n3nc(C)cc3C)n2)cc1`: the max response, negative = inhibition is -12.2%.

Regarding `Cc1ccccc1CN1CCN(C(=O)c2cccc(F)c2)CC1`, the max response, negative = inhibition is -63.6% (active).

For the compound `Cc1cccc(-c2cnc(C(O)c3cc(C)cc(C)c3)[nH]2)c1` (stereo unspecified), the max response, negative = inhibition is 0%.

As for `C[C@H]1NS(=O)(=O)c2cc(Cl)ccc2O[C@@H]1c1ccccc1`, the max response, negative = inhibition was -18.7%.

In the case of `Cn1c(CCCOc2ccc(Cl)cc2Cl)n[nH]c1=S`, the max response, negative = inhibition is 10.4%.

As to `COC(=O)c1ccc(CN2CCC(CO)(Cc3ccc(OC)cc3)CC2)cc1`, the max response, negative = inhibition was -62.3% (active).

Consider `CS(=O)(=O)N1CCCCC1c1cc(C(=O)NCc2ccccc2)no1` (stereo unspecified), for which the max response, negative = inhibition was 13.9%.

Regarding `c1ccc(-c2nccc(-c3ccc(-n4cnc5ccccc54)cc3)n2)nc1`, the max response, negative = inhibition is -53.4% (active).

In the case of `C=C(C)C(=O)O[C@H]1C/C(C)=C\C(=O)/C=C(\C)[C@H](O)[C@@H]2OC(=O)C(=C)[C@@H]21`, the max response, negative = inhibition was -61.4% (active).

For `OCCN1CCN(C(=S)c2ccc(-c3ccccc3)cc2)CC1`, the max response, negative = inhibition was -6.47%.

Consider `C/C(=N\NS(=O)(=O)c1cccc([N+](=O)[O-])c1)c1cc2ccccc2o1`, for which the max response, negative = inhibition is -65.1% (active).

In the case of `CC1=C(C(=O)N2CCOCC2)CC(CC(=O)NCc2cccc3ccccc23)C(=O)N1CCC1=CCCCC1` (stereo unspecified), the max response, negative = inhibition was -26.6%.

As for `O=C(CN1CCN(Cc2ccccc2)CC1)Nc1ccc(F)c(F)c1`, the max response, negative = inhibition was -16.4%.

For `O=C(CN1CCN(C(=O)c2cccc(F)c2)CC1)Nc1ccccc1F`, the max response, negative = inhibition is 137%.

With `Cc1ccc(C(=O)C[n+]2cc(-c3ccccc3)n3c2CCCCC3)cc1`, the max response, negative = inhibition was -4.64%.

With `CCCCN(C)C(=O)C1CCN(Cc2ccccn2)CC1`, the max response, negative = inhibition was -26.1%.

Consider `CCC(c1nc2ccccc2[nH]1)n1c(=O)c(-c2cccs2)nc2ccccc21` (stereo unspecified), for which the max response, negative = inhibition is -19.2%.

In the case of `CCCNC(=O)c1cc(C2CCCN(C(=O)c3ccc4c(c3)CCO4)C2)on1` (stereo unspecified), the max response, negative = inhibition is 3.62%.

Take `CCOCCCNCc1ccc(OCc2ccc(F)cc2)c(OC)c1`: the max response, negative = inhibition is 13.1%.

Consider `Cc1ccc(CNCc2ccc3c(c2)OCO3)c(C)c1`, for which the max response, negative = inhibition was -3.23%.

Take `CCOC(=O)C1CCCCN1Cc1ccc(OC)c(OC)c1OC` (stereo unspecified): the max response, negative = inhibition was -50.5% (active).

Take `COCOCCn1cc(CN2CCS(=O)(=O)N(Cc3ccc(-c4ccc(OC)cc4)cc3)C(CC(C)C)C2=O)nn1` (stereo unspecified): the max response, negative = inhibition was 10.8%.

Take `COc1ccc(OCCCCN2CCC(C)CC2)cc1`: the max response, negative = inhibition is -66.8% (active).

Turning to `CSc1ccc(CN2CCC2(C)C(=O)NCc2ccccc2Br)cc1` (stereo unspecified), the max response, negative = inhibition is 33.4%.

With `O=C(C1CC(=O)N(C2CCCC2)C1)N1CCN(c2cccc(C(F)(F)F)c2)CC1` (stereo unspecified), the max response, negative = inhibition was -17.8%.

For `CC1(C)Cc2ccccc2/C(=C/C(=O)c2ccccc2)N1`, the max response, negative = inhibition is 3.22%.

For the compound `COC(=O)CCNC(=O)c1ccc2[nH]c(C)c(C)c2c1`, the max response, negative = inhibition is -22.3%.

Take `Cc1cc(N/N=C\c2ccc(Br)cc2)nc(-n2nc(C)cc2C)n1`: the max response, negative = inhibition is -54.3% (active).

Regarding `O=C(NCCc1c[nH]c2ccccc12)C1CCN(Cc2ccc(Br)cc2)CC1`, the max response, negative = inhibition is -82.8% (active).

Regarding `CN1CCN(CCNC(=O)Nc2ccc([N+](=O)[O-])cc2)CC1`, the max response, negative = inhibition was -6.94%.

Turning to `COc1ccc(S(=O)(=O)N2CCCCC2c2cc(C(=O)NCc3ccc(F)cc3)no2)cc1` (stereo unspecified), the max response, negative = inhibition is 8.77%.

On to `Cc1nnc(SCCCn2c(N3CCCCC3)nc3c2c(=O)[nH]c(=O)n3C)s1`, for which the max response, negative = inhibition was 17.6%.

In the case of `CC1(C(=O)NCc2ccc3c(c2)OCO3)CCN1CCc1ccccc1` (stereo unspecified), the max response, negative = inhibition was -10.3%.

As for `COc1cccc(CNc2nc(NCc3cccs3)nc3ccsc23)c1`, the max response, negative = inhibition was -28.6%.

For `N/C(=N\OC(=O)Nc1ccccc1)c1ccno1`, the max response, negative = inhibition was -63.2% (active).

Take `CCOc1cc(/C=N/NC(=O)c2c(C)nc3ccc(Cl)cn23)ccc1O`: the max response, negative = inhibition is -5.49%.

`CN(C(=O)CN1CCN(c2cc(-c3ccc(OCc4ccccc4)cc3)ncn2)CC1)c1ccccc1`: the max response, negative = inhibition is 49%.

As for `COc1ccc(-c2[nH]nc3c2C(c2ccncc2)C(C#N)=C(N)O3)cc1` (stereo unspecified), the max response, negative = inhibition is -18.7%.

In the case of `CCOc1ccc(NS(=O)(=O)c2ccc(C(=O)NC3CCN(Cc4ccccc4)CC3)cc2)cc1`, the max response, negative = inhibition is -68.8% (active).

As for `CC1(C(=O)NS(=O)(=O)c2cccc(F)c2)CCN1C(=O)c1cccc2ccccc12` (stereo unspecified), the max response, negative = inhibition is -11.4%.

Take `Cc1ccc(S(=O)(=O)N2CCCCC2)cc1NC(=O)CCNC(=O)c1ccccc1Cl`: the max response, negative = inhibition was 25.5%.

With `COc1ccc(S(=O)(=O)NC(=O)C2(C)CCN2C(=O)c2ccccc2CCc2ccccc2)cc1` (stereo unspecified), the max response, negative = inhibition was -6.13%.

`O=C(Nc1ccccc1)N1CCC(C(=O)N2CCN(Cc3ccccc3)CC2)CC1`: the max response, negative = inhibition is 0%.

`COC(=O)c1cc(NC(=O)Cc2ccccc2[N+](=O)[O-])ccc1Cl`: the max response, negative = inhibition is -7.17%.
